Inconclusive results are not listed. Active and inactive are the calls of the source. The call rests on the fitted dose curve; in most records, active means well fitted cell-killing curve with a large enough effect in the repeat runs; inconclusive means weak or mixed curves, or effect the other way; inactive means flat fitted curve, though single readings scatter.
Experiment: cAMP Responsive Elements (CRE) small molecule antagonists, cell-based qHTS assay: qHTS cell viability counter screen (AID 2060913); further: nearly all actives have a fitted effect of over 40% in size
Conditions: CRE-bla HEK293T viability, CellTiter-Glo luminescence, 5 h; series mostly up to 92.4 µM; viability change, negative = cytotoxic: at the top concentration
Summary of the method: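 HEK293T CRE-bla, 2,000 cells/well, 18 h preincubation; cpd in DMSO + NKH477 0.25 uM final, 3 h 37 C/5% CO2; LiveBLAzer 2 h RT, then CellTiter-Glo 30 min RT, luminescence.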
On the % scale 0 is the no-effect control and ±100 the full control effect; potency means the concentration at half of the fitted maximal effect.

| SMILES | Potency | viability change, negative = cytotoxic |
| --- | --- | --- |
| Cc1cc(Cl)ccc1N | inactive |  |
| Oc1cc(Cl)c(Cl)c(Cl)c1 | 51.7 µM (active) |  |
| O=[N+]([O-])c1c(Cl)c(Cl)cc(Cl)c1Cl |  | 0.21% (inactive) |
| O=C1c2ccccc2C(=O)C1C(=O)C(c1ccccc1)c1ccccc1 |  | 0.388% [at 42.5 µM] (inactive) |
| CC(C)Oc1cccc(NC(=O)c2ccccc2C(F)(F)F)c1 |  | 0.493% (inactive) |
| NC(=O)c1ccc(N)nc1 |  | 4.37% (inactive) |
| CCCCc1c(C)nc(NCC)nc1OS(=O)(=O)N(C)C |  | -0.302% (inactive) |
| CCS(=O)(=O)CCSP(=O)(OC)OC |  | 3.8% (inactive) |
| O=C(N[C@@H]1N=C(c2ccccc2F)c2cccc3c2N(CC3)C1=O)c1cc2ccccc2[nH]1 |  | -1.16% [at 42.5 µM] (inactive) |
| C=CCN1C[C@H](C)N([C@H](c2ccc(C(=O)N(CC)CC)cc2)c2cccc(OC)c2)C[C@H]1C |  | -1.48% [at 42.5 µM] (inactive) |
| Nc1ccccc1C(=O)O |  | 0.686% [at 42.5 µM] (inactive) |
| CCCN(CCC)c1c([N+](=O)[O-])cc(S(N)(=O)=O)cc1[N+](=O)[O-] | 43 µM (active) |  |
| CC(C)(C)OOC(C)(C)CCC(C)(C)OOC(C)(C)C |  | 6.58% (inactive) |
| Brc1ccc(Oc2ccc(Br)cc2Br)c(Br)c1 |  | -14.9% (inactive) |
| Nc1c(Cl)c(Cl)nc(C(=O)O)c1Cl | inactive |  |
| CSc1ccc(C(=O)C(C)(C)N2CCOCC2)cc1 |  | -11.8% (inactive) |
| CCCCC(CC)COC(=O)c1ccccc1C(=O)OCC(CC)CCCC (stereo not given) |  | -0.216% (inactive) |
| ClC=C(Cl)Cl |  | 15.3% (inactive) |
| O=C(O)c1ccccc1C(=O)Nc1cccc2ccccc12 |  | 2.86% (inactive) |
| Nc1ncc([N+](=O)[O-])s1 | inactive |  |

| SMILES | Potency | viability change, negative = cytotoxic |
| --- | --- | --- |
| O=C(NC(O)C(Cl)(Cl)Cl)NC(O)C(Cl)(Cl)Cl (stereo not given) |  | 1.87% [at 42.5 µM] (inactive) |
| C#CCOC(C(=O)OCCN(C)C)(c1ccccc1)c1ccccc1 |  | 4% [at 42.5 µM] (inactive) |
| COc1cc(C[C@@H](C)N)c(OC)cc1C |  | -1.48% (inactive) |
| Cc1cc(C)cc(OP(=O)(Oc2cc(C)cc(C)c2)Oc2cc(C)cc(C)c2)c1 |  | -22.5% (inactive) |
| CCCCCCCCCc1ccc(O)cc1 | inactive |  |
| CCOP(=S)(Oc1cnc(C(C)(C)C)nc1)OC(C)C (stereo not given) |  | -9.73% (inactive) |
| O=C(NC(=O)c1c(F)cccc1F)Nc1ccc(OC(F)(F)C(F)OC(F)(F)F)c(Cl)c1 (stereo not given) |  | -5.02% [at 42.5 µM] (inactive) |
| CNCC(=O)c1ccc(O)c(O)c1 |  | 5.69% [at 42.5 µM] (inactive) |
| CN=CNc1ccc(C)cc1C |  | 4.89% (inactive) |
| [Hg+2].[I-].[I-] | 54.5 µM (active) |  |
| CC(C)[C@H](C(=O)OC(C#N)c1cccc(Oc2ccccc2)c1)c1ccc(OC(F)F)cc1 (stereo not given in full) |  | -19.2% (inactive) |
| CCCCOC(=O)c1ccccc1N |  | -12.6% (inactive) |
| [Cl][Sn]([c]1ccccc1)([c]1ccccc1)[c]1ccccc1 | 2.59 µM (active) |  |
| O=[N+]([O-])c1ccccc1-c1ccccc1 |  | 2.2% (inactive) |
| CCCCOC(=O)[C@@H](C)Oc1ccc(Oc2ccc(C#N)cc2F)cc1 |  | -3.37% (inactive) |
| C[C@@H]1O[C@@H](O[C@H]2C[C@@H](O)[C@]3(CO)[C@H]4[C@H](O)C[C@]5(C)[C@@H](C6=CC(=O)OC6)CC[C@]5(O)[C@@H]4CC[C@]3(O)C2)[C@H](O)[C@H](O)[C@H]1O | 0.073 µM (active) |  |
| COc1ccc([N+](=O)[O-])cc1O |  | -7.08% [at 42.5 µM] (inactive) |
| CC(Cl)C(C)Cl (stereo not given) |  | 7.8% (inactive) |
| COC(=O)NS(=O)(=O)c1ccc(N)cc1 | inactive |  |
| C=CC[C@]1(O)CC[C@H]2[C@@H]3CCC4=CC(=O)CCC4=C3C=C[C@@]21C |  | -0.352% [at 42.5 µM] (inactive) |

Reference: PubChem BioAssay (Tox21)
